Test results as given in PubChem BioAssay (EPA / NIEHS).
Inconclusive results are not listed. The source made the active and inactive calls. How the source made its calls, unless noted: active means hit-call score of the fitted dose curve at least 0.9, where 1 is the maximum; inactive means score below 0.9.

Assays:
[1] = target: Paired box protein Pax-6 (Homo sapiens) (UniProt P26367); experiment: ATG_Pax6_CIS: Attagene CIS-FACTORIAL HepG2 Assay for human Paired Box 6 (PAX6) (AID 2282956); conditions: HepG2 CIS-FACTORIAL PAX6 reporter transcription, RNA readout; actives raise or lower the signal
Paired box protein Pax-6 (Homo sapiens), sequence (P26367 whole entry, looked up): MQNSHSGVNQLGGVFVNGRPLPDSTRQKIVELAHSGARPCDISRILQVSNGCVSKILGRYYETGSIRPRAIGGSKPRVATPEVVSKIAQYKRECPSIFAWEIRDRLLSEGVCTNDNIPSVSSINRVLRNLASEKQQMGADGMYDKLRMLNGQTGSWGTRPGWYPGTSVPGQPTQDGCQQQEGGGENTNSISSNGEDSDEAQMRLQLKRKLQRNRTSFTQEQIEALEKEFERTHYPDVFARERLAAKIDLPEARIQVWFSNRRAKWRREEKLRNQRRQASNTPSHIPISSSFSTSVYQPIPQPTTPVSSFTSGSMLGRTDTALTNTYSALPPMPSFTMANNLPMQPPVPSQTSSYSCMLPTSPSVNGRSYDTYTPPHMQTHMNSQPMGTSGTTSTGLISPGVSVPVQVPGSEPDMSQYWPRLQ
Summary of the method: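 HepG2 cells transiently transfected with multiplexed cis-promoter reporter units (endogenous TF activity) were dosed for 24 h. Reporter mRNA was quantified by RT-PCR, 6-FAM labeling, HpaI digestion and capillary electrophoresis; bidirectional fitting versus DMSO baseline.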

[2] = ATG_PPRE_CIS: Attagene CIS-FACTORIAL HepG2 Assay for human Peroxisome Proliferator-activated Response Element (PPRE) (AID 2282958); conditions: HepG2 PPRE cis-element reporter, Attagene transcription factor profiling; actives raise or lower the signal
Summary of the method: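 Transcript-level reporter induction in transfected HepG2 cells after 24 h chemical exposure, quantified by fluorescence from RT-PCR products separated by capillary electrophoresis.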

[3] = ATG_RORE_CIS: Attagene CIS-FACTORIAL HepG2 Assay for human RAR-related Orphan Receptor Element (RORE) (AID 2282959); conditions: HepG2 Attagene cis-factorial RORE reporter, mRNA; actives raise or lower the signal
Summary of the method: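 Multiplexed reporter assay measuring mRNA induction from a cis promoter element in transiently transfected HepG2 cells after 24 h treatment. Detection via RT-PCR and capillary electrophoresis fluorescence; DMSO serves as baseline.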

[4] = ATG_Sox_CIS: Attagene CIS-FACTORIAL HepG2 Assay for human SRY-box transcription factor (SOX) (AID 2282960); conditions: HepG2 Attagene cis-factorial SOX reporter, mRNA; actives raise or lower the signal
Summary of the method: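 Cells were transfected with reporter constructs under cis-regulatory promoters, then exposed to chemicals for 24 h. Reporter transcripts were quantified by fluorescence after RT-PCR and capillary electrophoresis; activity was fitted in both directions against DMSO.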

[5] = target: Transcription factor Sp1 (Homo sapiens) (UniProt P08047); experiment: ATG_Sp1_CIS: Attagene CIS-FACTORIAL HepG2 Assay for human Specificity Protein 1 (Sp1) (AID 2282961); conditions: HepG2 Sp1 cis-reporter transcription, actives raise or lower the signal
Transcription factor Sp1 (Homo sapiens), sequence (P08047 whole entry, looked up): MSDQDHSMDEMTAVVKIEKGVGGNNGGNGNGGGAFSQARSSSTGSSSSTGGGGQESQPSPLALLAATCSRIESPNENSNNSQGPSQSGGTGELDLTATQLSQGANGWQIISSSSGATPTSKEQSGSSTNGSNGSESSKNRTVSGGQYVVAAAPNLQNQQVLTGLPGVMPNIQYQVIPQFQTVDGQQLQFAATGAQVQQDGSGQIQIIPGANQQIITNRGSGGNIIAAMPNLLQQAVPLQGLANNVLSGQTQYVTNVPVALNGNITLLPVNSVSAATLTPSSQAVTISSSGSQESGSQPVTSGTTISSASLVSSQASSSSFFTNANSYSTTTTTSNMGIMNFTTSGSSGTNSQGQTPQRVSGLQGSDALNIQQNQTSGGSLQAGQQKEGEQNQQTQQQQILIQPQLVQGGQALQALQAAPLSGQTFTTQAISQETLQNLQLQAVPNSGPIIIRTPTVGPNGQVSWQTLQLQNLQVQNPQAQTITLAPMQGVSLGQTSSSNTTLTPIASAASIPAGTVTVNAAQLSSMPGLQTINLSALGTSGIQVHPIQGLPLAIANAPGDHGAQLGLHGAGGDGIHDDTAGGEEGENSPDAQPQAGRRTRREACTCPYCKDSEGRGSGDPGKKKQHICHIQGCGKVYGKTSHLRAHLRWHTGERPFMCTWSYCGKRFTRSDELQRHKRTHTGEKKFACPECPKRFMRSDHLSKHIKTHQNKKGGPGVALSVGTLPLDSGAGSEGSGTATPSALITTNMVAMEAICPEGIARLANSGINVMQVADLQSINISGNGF
Summary of the method: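 Measures mRNA induction of an Sp1-linked reporter in HepG2 cells 24 h post-dosing. Multiplexed reporters read by RT-PCR and capillary electrophoresis; DMSO serves as negative control and baseline.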

[6] = ATG_SREBP_CIS: Attagene CIS-FACTORIAL HepG2 Assay for human Sterol Regulatory Element Binding (SREBP) (AID 2282962); conditions: HepG2 Attagene cis-factorial SREBP reporter, mRNA; actives raise or lower the signal
Summary of the method: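 HepG2 cells transiently transfected with multiplexed cis-element reporter units report endogenous transcription factor activity. After 24 h of chemical exposure, reporter mRNA was quantified by RT-PCR, 6-FAM labelling, HpaI digestion and capillary electrophoresis; bidirectional fits used DMSO as baseline.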

[7] = target: Signal transducer and activator of transcription 3 (Homo sapiens) (UniProt P40763); experiment: ATG_STAT3_CIS: Attagene CIS-FACTORIAL HepG2 Assay for human Signal Transducer and Activator of Transcription 3 (STAT3) (AID 2282963); conditions: HepG2, Attagene cis-factorial STAT3 reporter transcription; actives raise or lower the signal
Signal transducer and activator of transcription 3 (Homo sapiens), sequence (P40763 whole entry, looked up): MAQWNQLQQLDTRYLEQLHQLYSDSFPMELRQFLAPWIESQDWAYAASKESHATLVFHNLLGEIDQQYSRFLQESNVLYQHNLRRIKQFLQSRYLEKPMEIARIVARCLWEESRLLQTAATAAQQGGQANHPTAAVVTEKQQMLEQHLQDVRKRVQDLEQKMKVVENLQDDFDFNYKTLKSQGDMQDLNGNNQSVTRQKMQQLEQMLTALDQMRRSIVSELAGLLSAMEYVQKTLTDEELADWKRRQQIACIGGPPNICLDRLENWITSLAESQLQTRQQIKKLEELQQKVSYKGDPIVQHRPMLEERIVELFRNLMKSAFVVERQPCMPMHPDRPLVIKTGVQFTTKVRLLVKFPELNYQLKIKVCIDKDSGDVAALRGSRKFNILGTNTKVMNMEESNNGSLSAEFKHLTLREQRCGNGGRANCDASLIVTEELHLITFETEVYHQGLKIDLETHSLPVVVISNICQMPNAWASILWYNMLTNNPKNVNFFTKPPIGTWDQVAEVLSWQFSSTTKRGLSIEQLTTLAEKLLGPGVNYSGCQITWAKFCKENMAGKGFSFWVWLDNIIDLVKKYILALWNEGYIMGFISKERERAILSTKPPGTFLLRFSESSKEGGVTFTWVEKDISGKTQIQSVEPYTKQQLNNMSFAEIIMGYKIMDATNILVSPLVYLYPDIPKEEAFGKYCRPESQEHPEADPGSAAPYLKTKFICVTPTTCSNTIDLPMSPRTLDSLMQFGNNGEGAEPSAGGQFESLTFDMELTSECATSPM
Summary of the method: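 Transcript-level reporter assay. HepG2 transient MRTU transfection, 24 h exposure, fluorescence detection after RT-PCR and CE; DMSO baseline.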

[8] = ATG_TA_CIS: Attagene CIS-FACTORIAL HepG2 Assay for human TA Basal Promoter (AID 2282964); conditions: HepG2 Attagene CIS-factorial TA basal promoter reporter; actives raise or lower the signal
Summary of the method: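 HepG2 cells transiently transfected with multiplexed cis-promoter reporter units, dosed 24 h. Reporter mRNA measured by RT-PCR, 6-FAM labelling, HpaI digestion and capillary electrophoresis; bidirectional fit versus DMSO baseline, serving as background control.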

[9] = ATG_TCF_b_cat_CIS: Attagene CIS-FACTORIAL HepG2 Assay for human T-Cell-Factor with beta-catenin (TCF/b-cat) (AID 2282965); conditions: HepG2 TCF/beta-catenin cis-reporter transcription, actives raise or lower the signal
Summary of the method: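 Using capillary electrophoresis as the read-out, labelled reporter cDNA fragments from transiently transfected HepG2 were sized and quantified. Exposure lasted 24 hours; activity in either direction was referenced to DMSO.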

[10] = ATG_TAL_CIS: Attagene CIS-FACTORIAL HepG2 Assay for human TAL Basal Promoter (AID 2282966); conditions: HepG2 Attagene cis-factorial TAL promoter reporter; actives raise or lower the signal;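 further: background control endpoint measuring basal TAL promoter reporter mRNA not a specific factor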
Summary of the method: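 Readout: reporter mRNA, fluorescence by CE. System: HepG2, transient multi-reporter transfection, endogenous TF activity. Exposure: 24 h. Analysis: bidirectional, DMSO-normalized; background control.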

[11] = ATG_TGFb_CIS: Attagene CIS-FACTORIAL HepG2 Assay for human Transforming Growth Factor (TGF) (AID 2282967); conditions: HepG2 Attagene CIS TGFb reporter, mRNA transcription; actives raise or lower the signal
Summary of the method: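 HepG2 cells transiently transfected with cis-promoter-driven multiplexed reporter units; 24 h compound exposure. Reporter mRNA measured by RT-PCR, 6-FAM labeling, HpaI digestion and capillary electrophoresis; bidirectional fit versus DMSO baseline.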

[12] = target: X-box-binding protein 1 (Homo sapiens) (UniProt P17861); experiment: ATG_Xbp1_CIS: Attagene CIS-FACTORIAL HepG2 Assay for human X-box Binding Protein 1 (XBP1) (AID 2282972); conditions: HepG2 XBP1 cis-element reporter, Attagene multiplex; actives raise or lower the signal
X-box-binding protein 1 (Homo sapiens), sequence (P17861 whole entry, looked up): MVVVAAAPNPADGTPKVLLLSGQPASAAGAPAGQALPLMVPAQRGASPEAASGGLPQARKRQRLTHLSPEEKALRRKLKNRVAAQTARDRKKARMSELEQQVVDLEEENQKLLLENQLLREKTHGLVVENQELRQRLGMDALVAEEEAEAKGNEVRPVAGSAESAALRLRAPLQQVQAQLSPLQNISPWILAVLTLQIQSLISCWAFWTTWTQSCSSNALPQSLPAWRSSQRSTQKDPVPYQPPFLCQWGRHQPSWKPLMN
Summary of the method: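 HepG2 cells transiently transfected with cis-regulated multiple reporter transcription units; endogenous transcription factor activity measured 24 hours after chemical dosing. Reporter mRNA quantified by RT-PCR, 6-FAM primer extension, HpaI digestion and capillary electrophoresis; bidirectional fitting versus DMSO.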

[13] = target: Estrogen-related receptor gamma (Homo sapiens) (UniProt P62508); experiment: ATG_ERRg_TRANS: Attagene TRANS-FACTORIAL HepG2 Assay for human Estrogen-Related Receptor gamma (ERRg) (AID 2282977; active means hit-call score of the fitted dose curve at least 0.9, where 1 is the maximum;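 further: hits increase reporter signal over DMSO so potencies reflect activators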); conditions: HepG2 Attagene TRANS reporter, ERRg transactivation
Estrogen-related receptor gamma (Homo sapiens), sequence (P62508 whole entry, looked up, the tested form may be a part): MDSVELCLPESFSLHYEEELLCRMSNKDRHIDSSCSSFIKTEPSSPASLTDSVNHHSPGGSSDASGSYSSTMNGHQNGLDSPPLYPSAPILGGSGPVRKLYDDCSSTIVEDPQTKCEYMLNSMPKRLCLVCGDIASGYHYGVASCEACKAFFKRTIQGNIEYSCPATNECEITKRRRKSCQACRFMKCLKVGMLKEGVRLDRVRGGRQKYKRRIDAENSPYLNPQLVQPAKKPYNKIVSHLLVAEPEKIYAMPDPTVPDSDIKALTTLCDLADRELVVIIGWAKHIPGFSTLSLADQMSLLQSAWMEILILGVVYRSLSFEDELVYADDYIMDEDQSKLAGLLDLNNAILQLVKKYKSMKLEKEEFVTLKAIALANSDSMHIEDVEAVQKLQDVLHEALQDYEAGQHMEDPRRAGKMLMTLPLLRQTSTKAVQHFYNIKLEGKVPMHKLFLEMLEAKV
Summary of the method: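 Transfect HepG2 with multiple GAL4-UAS reporter transcription units; dose chemicals 24 h; isolate RNA, reverse-transcribe with oligo(dT), PCR-amplify, label with 6-FAM, digest with HpaI; size fragments by capillary electrophoresis. DMSO serves as negative control.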

[14] = ATG_VDRE_CIS: Attagene CIS-FACTORIAL HepG2 Assay for human Vitamin D Receptor Element (VDRE) (AID 2282968); conditions: HepG2 VDRE cis-reporter transcription, actives raise or lower the signal
Summary of the method: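 RT-PCR/CE readout of reporter mRNA; HepG2, transient transfection, 24 h dosing; DMSO baseline; bidirectional analysis.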

[15] = target: Nuclear receptor subfamily 1 group I member 3 (Homo sapiens) (UniProt Q14994); experiment: ATG_CAR_TRANS: Attagene TRANS-FACTORIAL HepG2 Assay for human Constitutive Androstane Receptor (CAR) (AID 2282969; active means hit-call score of the fitted dose curve at least 0.9, where 1 is the maximum;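 further: activators raise reporter mRNA above DMSO so AC50 marks induction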); conditions: HepG2 Attagene TRANS-FACTORIAL CAR reporter
Nuclear receptor subfamily 1 group I member 3 (Homo sapiens), sequence (Q14994 whole entry, looked up, the tested form may be a part): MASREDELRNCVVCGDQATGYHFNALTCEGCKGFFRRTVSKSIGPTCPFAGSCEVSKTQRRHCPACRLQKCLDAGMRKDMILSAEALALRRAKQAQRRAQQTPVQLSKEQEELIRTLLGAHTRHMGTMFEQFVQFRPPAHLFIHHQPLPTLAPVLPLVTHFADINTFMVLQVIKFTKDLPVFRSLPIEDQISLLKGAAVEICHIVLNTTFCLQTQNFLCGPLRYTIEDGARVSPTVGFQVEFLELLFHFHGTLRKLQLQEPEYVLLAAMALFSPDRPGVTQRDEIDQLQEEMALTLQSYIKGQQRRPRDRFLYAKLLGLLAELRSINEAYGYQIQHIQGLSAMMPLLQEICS
Summary of the method: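 HepG2 cells transiently transfected with multiplexed GAL4-UAS reporter units expressing chimeric NR-Gal4 proteins; compound exposure 24 h. Reporter mRNA measured by RT-PCR, 6-FAM labelling, HpaI digestion and capillary electrophoresis; gain-of-signal fitted against DMSO baseline.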

[16] = ATG_GAL4_TRANS: Attagene TRANS-FACTORIAL HepG2 Assay for GAL4 (Internal Marker) (AID 2282976; active means hit-call score of the fitted dose curve at least 0.9, where 1 is the maximum); conditions: HepG2 Attagene TRANS GAL4 internal marker reporter
Summary of the method: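 Fluorescence from capillary electrophoresis of labelled RT-PCR products quantifies reporter mRNA induction after 24 h dosing of HepG2 cells carrying transfected GAL4-UAS reporter transcription units. Vehicle DMSO serves as baseline.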

[17] = ATG_M_19_TRANS: Attagene TRANS-FACTORIAL HepG2 Assay for M19 Transcription Factor (Internal Marker) (AID 2282974; active means hit-call score of the fitted dose curve at least 0.9, where 1 is the maximum); conditions: HepG2 Attagene TRANS-FACTORIAL M19 internal marker reporter
Summary of the method: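 After transfection of HepG2 with GAL4-UAS-driven reporter constructs, cells are dosed for 24 h. Total RNA is reverse-transcribed, reporter sequences PCR-amplified and labelled, then HpaI-digested and sized by capillary electrophoresis.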

[18] = target: Estrogen receptor (Homo sapiens) (UniProt P03372); experiment: ATG_ERa_TRANS: Attagene TRANS-FACTORIAL HepG2 Assay for human Estrogen Receptor alpha (ERa) (AID 2282970; active means hit-call score of the fitted dose curve at least 0.9, where 1 is the maximum); conditions: HepG2 Attagene TRANS ERa GAL4 reporter, mRNA
Estrogen receptor (Homo sapiens), sequence (P03372 whole entry, looked up, the tested form may be a part): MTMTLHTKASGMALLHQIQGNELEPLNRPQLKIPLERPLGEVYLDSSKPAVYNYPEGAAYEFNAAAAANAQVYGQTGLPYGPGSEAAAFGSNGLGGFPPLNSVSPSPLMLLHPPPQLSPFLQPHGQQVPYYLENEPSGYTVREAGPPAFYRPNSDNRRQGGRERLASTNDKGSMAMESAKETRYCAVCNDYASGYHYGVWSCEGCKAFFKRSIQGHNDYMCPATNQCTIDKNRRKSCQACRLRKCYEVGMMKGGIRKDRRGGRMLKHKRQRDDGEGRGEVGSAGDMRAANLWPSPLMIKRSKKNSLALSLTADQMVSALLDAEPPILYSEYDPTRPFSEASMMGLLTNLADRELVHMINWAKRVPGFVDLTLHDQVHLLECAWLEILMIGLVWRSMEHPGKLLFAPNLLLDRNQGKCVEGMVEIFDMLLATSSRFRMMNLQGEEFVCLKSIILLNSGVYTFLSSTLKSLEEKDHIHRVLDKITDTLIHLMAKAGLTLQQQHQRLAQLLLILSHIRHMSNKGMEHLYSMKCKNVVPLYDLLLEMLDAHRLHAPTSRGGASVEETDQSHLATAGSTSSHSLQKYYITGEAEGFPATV
Summary of the method: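 Transactivation via ERa-Gal4 chimera in HepG2; 24 hour incubation; reporter mRNA detected by fluorescence RT-PCR and capillary electrophoresis.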

[19] = ATG_PXRE_CIS: Attagene CIS-FACTORIAL HepG2 Assay for human Pregnane X Receptor Element (PXRE) (AID 2282957); conditions: HepG2 Attagene CIS-FACTORIAL PXRE reporter, mRNA; actives raise or lower the signal
Summary of the method: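 Transiently transfected HepG2 cells were dosed and incubated for 24 h. RNA was then isolated, DNase-treated, reverse-transcribed and reporter sequences amplified. Labeled, HpaI-digested fragments were quantified by capillary electrophoresis against DMSO.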

Measured: AC50

CC(=O)O[C@H](CC(=O)[O-])C[N+](C)(C)C
not listed: [14] | [15] | [16] | [17] | [18] | [19]
inactive: all other assays above

CC(=O)Nc1ccccc1O
not listed: [5] | [13] | [17] | [18] | [19]
inactive: all other assays above

C/C=C(\C)C(=O)OCc1ccccc1
not listed: [2] | [10] | [15] | [17] | [18] | [19]
inactive: all other assays above

COc1ccc(Cl)cc1C
not listed: [2] | [10] | [15] | [16] | [17] | [18] | [19]
inactive: all other assays above

O=C1CCCCCCCCCCOCCCCO1
not listed: [4] | [13] | [16] | [18] | [19]
inactive: all other assays above

CC(C)=CCC[C@](C)(O)[C@@H]1CC=C(C)CC1
not listed: [13] | [16] | [18] | [19]
inactive: all other assays above

Cc1cccc(C)c1[N+](=O)[O-]
not listed: [13] | [15] | [16] | [17] | [18] | [19]
inactive: all other assays above

CC(C)=CCC/C(C)=C/COC=O
not listed: [4] | [13] | [15] | [17] | [18] | [19]
inactive: all other assays above

O=C1OC2(c3cc(Br)c(O)c(Br)c3Oc3c2cc(Br)c(O)c3Br)c2c(Cl)c(Cl)c(Cl)c(Cl)c21
active: [1] 62.2 µM | [3] 50.2 µM | [6] 17 µM | [9] 87.5 µM | [10] 26.1 µM | [11] 58.4 µM | [14] 16.4 µM
not listed: [5] | [16] | [19]
inactive: all other assays above

Cc1ccc(O)c(C(C)(C)C)c1
active: [19] 25.1 µM | [3] 162 µM | [5] 80.7 µM | [6] 100 µM | [10] 181 µM | [14] 100 µM | [12] 142 µM
inactive: [2] | [4] | [8] | [9] | [11] | [15] | [17]

Nc1ccc(F)c([N+](=O)[O-])c1
not listed: [1] | [3] | [7] | [10] | [17]
inactive: all other assays above

CCC(C)CCCC(C)(C)O (centres undefined)
not listed: [1] | [7] | [13] | [15] | [16] | [18]
inactive: all other assays above

COc1cccc(OC)c1
not listed: [1] | [7] | [13] | [17] | [18]
inactive: all other assays above

c1cc(C(c2ccc(OCC3CO3)cc2)c2ccc(OCC3CO3)cc2)ccc1OCC1CO1 (centres undefined)
active: [2] 100 µM | [4] 9.7 µM | [6] 26.3 µM | [7] 66.3 µM | [8] 19.8 µM | [9] 8.93 µM | [11] 23.7 µM | [14] 10 µM | [12] 7.9 µM
inactive: [19] | [3]

CCCCCCCCCCCCOCCO
inactive: [19] | [3] | [4] | [7] | [8] | [9] | [10] | [11] | [16]
active: [5] 49.9 µM | [6] 49.1 µM | [12] 55.5 µM

O=C1c2ccccc2C(=O)N1SC1CCCCC1
active: [19] 148 µM | [5] 59.1 µM | [7] 145 µM | [10] 60.1 µM | [11] 144 µM | [18] 46 µM | [12] 26.5 µM
not listed: [1] | [2] | [3] | [13]
inactive: all other assays above

COc1ccc(NC(=O)CC(C)=O)cc1
not listed: [1] | [4] | [13] | [18] | [19]
inactive: all other assays above

CC1=CCC(O)(C(C)C)CC1 (centres undefined)
active: [19] 39.1 µM
not listed: [1] | [8] | [13] | [17]
inactive: all other assays above

Cc1ccc(Nc2ccc(O)c3c2C(=O)c2ccccc2C3=O)cc1
active: [19] 4.96 µM
not listed: [1] | [10] | [13] | [16]
inactive: all other assays above

C=C[C@@H](C)CCC=C(C)C
not listed: [1] | [4] | [5] | [13] | [15] | [17] | [18]
inactive: all other assays above

Nc1nc2ccc([N+](=O)[O-])cc2s1
active: [19] 19.8 µM | [2] 45.6 µM
not listed: [1] | [3] | [4] | [13] | [15] | [16] | [18]
inactive: all other assays above
